Measured values as given in the supplement of paper PMC11732987, “Enantioselective OTUD7B fragment discovery through chemoproteomics screening and high-throughput optimisation” (Communications Chemistry, 2025).

Experiments:
Assay in all cases: log2 ratio of Biotin-Ahx-Ub-VS probe labelling (fragment/DMSO); higher = less target engagement (more negative = stronger competition), active = hit call of the paper (q ≤ 0.05, log2 ratio ≤ -1)
Settings in all cases: compound concentration: 200 uM; treatment time: 3 h
USP42 = target: T1, USP42 (UniProt Q9H9J4)
T1 sequence (whole entry): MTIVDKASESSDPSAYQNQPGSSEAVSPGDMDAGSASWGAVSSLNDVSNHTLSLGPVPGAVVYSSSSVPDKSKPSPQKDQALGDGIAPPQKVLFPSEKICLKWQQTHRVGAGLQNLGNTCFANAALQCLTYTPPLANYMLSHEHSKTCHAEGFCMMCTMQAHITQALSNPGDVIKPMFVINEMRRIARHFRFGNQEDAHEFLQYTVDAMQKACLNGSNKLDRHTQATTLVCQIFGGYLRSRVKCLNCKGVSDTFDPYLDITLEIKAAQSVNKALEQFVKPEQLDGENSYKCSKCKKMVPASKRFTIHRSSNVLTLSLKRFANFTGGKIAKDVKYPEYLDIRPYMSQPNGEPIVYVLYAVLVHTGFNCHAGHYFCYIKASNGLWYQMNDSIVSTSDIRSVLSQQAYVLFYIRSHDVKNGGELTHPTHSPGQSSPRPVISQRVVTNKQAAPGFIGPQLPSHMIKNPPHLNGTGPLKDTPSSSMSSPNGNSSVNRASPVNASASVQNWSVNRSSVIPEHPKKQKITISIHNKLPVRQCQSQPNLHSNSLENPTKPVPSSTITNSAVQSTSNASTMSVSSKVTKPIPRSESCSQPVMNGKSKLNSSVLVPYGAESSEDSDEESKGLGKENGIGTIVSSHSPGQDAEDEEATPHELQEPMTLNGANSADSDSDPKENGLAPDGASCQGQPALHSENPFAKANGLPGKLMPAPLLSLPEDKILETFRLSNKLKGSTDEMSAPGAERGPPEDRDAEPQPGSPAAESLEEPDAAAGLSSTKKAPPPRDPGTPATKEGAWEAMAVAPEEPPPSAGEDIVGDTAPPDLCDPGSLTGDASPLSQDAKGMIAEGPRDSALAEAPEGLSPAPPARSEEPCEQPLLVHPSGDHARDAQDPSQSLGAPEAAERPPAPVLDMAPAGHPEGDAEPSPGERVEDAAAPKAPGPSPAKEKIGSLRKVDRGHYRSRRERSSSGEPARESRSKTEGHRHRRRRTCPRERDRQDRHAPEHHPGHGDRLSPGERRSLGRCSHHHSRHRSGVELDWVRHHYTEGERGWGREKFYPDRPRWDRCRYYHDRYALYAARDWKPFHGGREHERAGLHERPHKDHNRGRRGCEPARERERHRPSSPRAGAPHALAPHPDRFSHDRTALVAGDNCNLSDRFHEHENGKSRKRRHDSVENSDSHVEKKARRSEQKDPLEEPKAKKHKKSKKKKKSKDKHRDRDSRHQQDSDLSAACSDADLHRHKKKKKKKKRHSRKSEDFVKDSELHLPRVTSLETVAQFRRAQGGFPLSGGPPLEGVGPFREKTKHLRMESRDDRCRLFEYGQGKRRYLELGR
How it was run: (§1)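 Fragment (200 µM) or vehicle was incubated for 3 h with triplicate HEK293T lysate samples of 495 µg, which were then treated with Biotin-Ahx-Ub-VS at 0.5 µM final for 1 h. Labelled DUBs were enriched on NeutrAvidin, digested with LysC and trypsin, and analysed by diaPASEF LC-MS/MS. Values are average log2 fragment/vehicle ratios from an unpaired t-test on global-median-normalised Spectronaut label-free quantities, using proteins with ≥2 unique peptides.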

USP46 = USP46 (UniProt P62068)
How it was run: as §1

USP47 = target: T2, USP47 (UniProt Q96K76)
T2 sequence (whole entry): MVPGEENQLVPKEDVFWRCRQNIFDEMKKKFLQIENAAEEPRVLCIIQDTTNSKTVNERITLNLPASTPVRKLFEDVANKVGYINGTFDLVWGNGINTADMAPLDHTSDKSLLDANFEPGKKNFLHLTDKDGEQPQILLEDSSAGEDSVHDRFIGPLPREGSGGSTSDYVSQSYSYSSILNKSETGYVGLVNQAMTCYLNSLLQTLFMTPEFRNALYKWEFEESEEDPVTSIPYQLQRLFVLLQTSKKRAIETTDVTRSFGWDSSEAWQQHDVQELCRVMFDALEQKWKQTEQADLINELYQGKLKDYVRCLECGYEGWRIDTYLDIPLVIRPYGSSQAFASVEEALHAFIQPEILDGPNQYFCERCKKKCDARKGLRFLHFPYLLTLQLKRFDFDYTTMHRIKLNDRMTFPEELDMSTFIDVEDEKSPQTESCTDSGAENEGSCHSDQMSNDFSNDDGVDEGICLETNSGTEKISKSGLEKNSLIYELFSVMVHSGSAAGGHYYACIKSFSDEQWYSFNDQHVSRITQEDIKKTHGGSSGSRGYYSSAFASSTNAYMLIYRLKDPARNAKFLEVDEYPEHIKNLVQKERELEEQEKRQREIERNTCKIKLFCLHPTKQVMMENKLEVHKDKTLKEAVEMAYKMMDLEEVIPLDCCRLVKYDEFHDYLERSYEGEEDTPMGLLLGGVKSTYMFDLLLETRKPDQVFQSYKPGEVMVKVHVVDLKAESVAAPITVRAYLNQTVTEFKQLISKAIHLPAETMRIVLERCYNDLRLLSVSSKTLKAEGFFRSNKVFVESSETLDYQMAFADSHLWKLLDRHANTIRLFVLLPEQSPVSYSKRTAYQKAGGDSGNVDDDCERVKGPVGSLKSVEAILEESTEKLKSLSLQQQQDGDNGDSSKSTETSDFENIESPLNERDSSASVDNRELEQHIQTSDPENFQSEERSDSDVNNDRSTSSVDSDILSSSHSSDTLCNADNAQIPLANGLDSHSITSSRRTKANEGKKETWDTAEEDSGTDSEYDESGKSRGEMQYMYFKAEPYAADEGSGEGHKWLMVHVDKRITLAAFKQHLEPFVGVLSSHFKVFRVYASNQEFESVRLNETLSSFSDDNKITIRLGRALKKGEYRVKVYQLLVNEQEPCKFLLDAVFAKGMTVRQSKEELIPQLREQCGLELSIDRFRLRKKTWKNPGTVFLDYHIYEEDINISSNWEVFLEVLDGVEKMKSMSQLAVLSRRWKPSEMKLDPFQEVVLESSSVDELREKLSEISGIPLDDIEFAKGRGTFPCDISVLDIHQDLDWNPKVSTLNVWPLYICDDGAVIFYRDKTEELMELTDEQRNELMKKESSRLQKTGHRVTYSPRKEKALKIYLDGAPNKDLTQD
How it was run: as §1

USP48 = target: T3, USP48 (UniProt Q86UV5)
T3 sequence (whole entry): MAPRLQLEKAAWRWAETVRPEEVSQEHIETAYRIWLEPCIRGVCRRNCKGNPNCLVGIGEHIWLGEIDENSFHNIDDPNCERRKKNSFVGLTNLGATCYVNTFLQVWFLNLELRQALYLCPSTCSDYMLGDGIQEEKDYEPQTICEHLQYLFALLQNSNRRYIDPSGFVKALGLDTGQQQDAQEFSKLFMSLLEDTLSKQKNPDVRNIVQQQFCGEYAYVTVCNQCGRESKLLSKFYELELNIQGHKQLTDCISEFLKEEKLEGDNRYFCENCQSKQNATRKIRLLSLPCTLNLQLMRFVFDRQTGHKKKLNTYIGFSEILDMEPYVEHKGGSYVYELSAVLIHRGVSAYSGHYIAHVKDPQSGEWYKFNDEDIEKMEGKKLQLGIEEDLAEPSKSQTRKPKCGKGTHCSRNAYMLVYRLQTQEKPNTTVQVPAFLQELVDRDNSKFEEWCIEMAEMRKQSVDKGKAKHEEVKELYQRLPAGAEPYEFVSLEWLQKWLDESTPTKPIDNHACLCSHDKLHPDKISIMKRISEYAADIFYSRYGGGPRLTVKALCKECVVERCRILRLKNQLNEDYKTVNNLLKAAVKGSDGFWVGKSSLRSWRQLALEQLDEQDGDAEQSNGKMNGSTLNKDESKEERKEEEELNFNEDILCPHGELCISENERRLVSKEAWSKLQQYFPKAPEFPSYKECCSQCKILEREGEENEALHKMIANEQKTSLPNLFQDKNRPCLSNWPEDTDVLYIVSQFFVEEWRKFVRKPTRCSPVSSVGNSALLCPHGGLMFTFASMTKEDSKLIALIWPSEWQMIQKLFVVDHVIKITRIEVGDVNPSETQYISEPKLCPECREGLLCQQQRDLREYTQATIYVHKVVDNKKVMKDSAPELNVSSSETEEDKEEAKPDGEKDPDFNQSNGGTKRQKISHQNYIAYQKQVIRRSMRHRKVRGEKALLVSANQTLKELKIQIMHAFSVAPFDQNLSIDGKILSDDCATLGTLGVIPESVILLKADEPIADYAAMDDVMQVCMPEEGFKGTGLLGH
How it was run: as §1

USP5 = target: T4, USP5 (UniProt P45974)
T4 sequence (whole entry): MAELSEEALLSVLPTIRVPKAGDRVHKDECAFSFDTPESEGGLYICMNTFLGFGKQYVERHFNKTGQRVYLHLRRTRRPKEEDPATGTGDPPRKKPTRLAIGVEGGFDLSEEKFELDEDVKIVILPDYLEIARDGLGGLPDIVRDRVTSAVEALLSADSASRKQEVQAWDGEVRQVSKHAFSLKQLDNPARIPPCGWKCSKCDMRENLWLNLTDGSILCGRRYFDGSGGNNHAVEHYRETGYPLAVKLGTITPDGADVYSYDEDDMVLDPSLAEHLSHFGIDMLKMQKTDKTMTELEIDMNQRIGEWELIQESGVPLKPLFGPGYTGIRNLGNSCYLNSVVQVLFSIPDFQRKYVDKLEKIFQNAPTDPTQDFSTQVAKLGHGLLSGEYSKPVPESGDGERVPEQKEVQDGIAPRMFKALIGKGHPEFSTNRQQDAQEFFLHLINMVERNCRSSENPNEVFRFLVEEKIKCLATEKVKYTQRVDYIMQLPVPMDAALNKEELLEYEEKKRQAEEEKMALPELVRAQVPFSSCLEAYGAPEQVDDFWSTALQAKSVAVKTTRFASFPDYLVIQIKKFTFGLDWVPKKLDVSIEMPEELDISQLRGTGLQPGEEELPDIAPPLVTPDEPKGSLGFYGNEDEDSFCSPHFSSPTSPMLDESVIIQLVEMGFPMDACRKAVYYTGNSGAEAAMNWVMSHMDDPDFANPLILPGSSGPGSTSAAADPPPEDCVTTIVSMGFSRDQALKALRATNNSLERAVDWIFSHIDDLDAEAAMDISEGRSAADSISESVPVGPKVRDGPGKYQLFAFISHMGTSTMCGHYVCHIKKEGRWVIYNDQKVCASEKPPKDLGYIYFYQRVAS
How it was run: as §1

USP54 = USP54 (UniProt Q70EL1)
How it was run: as §1

USP7 = USP7 (UniProt Q93009)
How it was run: as §1

USP8 = target: T5, USP8 (UniProt P40818)
T5 sequence (whole entry): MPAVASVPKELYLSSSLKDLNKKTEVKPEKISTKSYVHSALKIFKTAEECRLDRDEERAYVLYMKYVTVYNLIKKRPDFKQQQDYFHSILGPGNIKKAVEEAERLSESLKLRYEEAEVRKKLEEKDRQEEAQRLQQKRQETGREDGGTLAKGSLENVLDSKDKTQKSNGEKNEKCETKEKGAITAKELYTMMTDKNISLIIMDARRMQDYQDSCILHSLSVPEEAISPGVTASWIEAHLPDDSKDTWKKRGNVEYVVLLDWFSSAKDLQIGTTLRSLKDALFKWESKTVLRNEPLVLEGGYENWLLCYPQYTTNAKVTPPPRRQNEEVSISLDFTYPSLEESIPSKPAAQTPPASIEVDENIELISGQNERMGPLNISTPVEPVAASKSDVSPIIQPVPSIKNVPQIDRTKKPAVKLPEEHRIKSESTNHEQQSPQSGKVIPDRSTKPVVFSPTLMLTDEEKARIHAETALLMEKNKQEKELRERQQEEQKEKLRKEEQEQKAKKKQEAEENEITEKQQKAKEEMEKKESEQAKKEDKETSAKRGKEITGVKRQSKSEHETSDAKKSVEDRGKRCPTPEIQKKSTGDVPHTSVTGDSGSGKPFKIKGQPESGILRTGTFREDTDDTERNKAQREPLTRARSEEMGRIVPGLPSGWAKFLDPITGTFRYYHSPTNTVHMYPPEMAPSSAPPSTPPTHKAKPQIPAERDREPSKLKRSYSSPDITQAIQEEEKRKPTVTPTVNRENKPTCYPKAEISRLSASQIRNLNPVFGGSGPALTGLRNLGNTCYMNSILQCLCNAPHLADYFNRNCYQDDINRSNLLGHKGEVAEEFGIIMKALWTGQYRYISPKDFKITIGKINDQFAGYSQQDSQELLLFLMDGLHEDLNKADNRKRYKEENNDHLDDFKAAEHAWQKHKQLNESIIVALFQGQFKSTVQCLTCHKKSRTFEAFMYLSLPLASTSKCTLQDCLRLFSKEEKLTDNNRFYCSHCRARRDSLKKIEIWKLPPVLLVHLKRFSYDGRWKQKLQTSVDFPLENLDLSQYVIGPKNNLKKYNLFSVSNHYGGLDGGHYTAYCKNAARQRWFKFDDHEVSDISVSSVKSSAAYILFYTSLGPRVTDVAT
How it was run: as §1

Measured: log2 ratio of Biotin-Ahx-Ub-VS probe labelling

USP7, sequence (Q93009 whole entry, looked up): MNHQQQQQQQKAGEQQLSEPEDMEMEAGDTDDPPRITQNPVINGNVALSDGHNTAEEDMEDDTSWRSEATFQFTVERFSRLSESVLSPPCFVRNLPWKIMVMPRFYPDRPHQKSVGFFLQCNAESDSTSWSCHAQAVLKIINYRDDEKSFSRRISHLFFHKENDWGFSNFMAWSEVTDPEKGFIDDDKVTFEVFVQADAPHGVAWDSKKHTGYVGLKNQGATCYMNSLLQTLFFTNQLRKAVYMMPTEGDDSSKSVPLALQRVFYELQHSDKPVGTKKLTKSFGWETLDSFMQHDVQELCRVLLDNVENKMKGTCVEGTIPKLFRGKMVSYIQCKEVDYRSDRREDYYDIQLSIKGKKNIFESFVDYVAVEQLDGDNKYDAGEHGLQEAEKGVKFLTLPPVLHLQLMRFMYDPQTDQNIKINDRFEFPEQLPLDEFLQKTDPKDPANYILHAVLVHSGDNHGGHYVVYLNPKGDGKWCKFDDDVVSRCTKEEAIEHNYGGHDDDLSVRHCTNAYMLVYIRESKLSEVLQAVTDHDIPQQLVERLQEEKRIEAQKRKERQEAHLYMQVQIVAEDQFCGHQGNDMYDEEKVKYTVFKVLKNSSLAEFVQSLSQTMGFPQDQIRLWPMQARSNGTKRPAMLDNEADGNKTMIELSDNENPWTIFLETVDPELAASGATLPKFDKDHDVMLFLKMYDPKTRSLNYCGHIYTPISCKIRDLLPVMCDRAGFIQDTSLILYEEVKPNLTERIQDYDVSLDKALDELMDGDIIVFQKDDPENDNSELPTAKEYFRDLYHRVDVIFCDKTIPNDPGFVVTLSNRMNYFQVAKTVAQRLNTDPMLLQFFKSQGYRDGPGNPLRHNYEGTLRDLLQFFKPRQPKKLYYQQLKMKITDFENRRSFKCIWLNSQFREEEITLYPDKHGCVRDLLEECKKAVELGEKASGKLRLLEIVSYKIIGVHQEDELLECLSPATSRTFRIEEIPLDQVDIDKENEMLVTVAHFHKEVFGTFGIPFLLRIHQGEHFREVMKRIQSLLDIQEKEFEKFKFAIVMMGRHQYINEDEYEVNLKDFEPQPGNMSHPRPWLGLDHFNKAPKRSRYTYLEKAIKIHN
USP46, sequence (P62068 whole entry): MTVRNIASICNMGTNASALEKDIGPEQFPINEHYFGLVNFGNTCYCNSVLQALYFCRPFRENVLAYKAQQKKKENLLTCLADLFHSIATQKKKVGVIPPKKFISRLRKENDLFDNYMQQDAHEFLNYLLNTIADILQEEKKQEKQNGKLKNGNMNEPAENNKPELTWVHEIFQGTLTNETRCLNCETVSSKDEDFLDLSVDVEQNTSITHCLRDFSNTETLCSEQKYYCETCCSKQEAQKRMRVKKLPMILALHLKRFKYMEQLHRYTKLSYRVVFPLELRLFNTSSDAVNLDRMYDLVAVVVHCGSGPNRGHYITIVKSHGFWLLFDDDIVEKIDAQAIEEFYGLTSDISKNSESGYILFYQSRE
USP54, sequence (Q70EL1 whole entry): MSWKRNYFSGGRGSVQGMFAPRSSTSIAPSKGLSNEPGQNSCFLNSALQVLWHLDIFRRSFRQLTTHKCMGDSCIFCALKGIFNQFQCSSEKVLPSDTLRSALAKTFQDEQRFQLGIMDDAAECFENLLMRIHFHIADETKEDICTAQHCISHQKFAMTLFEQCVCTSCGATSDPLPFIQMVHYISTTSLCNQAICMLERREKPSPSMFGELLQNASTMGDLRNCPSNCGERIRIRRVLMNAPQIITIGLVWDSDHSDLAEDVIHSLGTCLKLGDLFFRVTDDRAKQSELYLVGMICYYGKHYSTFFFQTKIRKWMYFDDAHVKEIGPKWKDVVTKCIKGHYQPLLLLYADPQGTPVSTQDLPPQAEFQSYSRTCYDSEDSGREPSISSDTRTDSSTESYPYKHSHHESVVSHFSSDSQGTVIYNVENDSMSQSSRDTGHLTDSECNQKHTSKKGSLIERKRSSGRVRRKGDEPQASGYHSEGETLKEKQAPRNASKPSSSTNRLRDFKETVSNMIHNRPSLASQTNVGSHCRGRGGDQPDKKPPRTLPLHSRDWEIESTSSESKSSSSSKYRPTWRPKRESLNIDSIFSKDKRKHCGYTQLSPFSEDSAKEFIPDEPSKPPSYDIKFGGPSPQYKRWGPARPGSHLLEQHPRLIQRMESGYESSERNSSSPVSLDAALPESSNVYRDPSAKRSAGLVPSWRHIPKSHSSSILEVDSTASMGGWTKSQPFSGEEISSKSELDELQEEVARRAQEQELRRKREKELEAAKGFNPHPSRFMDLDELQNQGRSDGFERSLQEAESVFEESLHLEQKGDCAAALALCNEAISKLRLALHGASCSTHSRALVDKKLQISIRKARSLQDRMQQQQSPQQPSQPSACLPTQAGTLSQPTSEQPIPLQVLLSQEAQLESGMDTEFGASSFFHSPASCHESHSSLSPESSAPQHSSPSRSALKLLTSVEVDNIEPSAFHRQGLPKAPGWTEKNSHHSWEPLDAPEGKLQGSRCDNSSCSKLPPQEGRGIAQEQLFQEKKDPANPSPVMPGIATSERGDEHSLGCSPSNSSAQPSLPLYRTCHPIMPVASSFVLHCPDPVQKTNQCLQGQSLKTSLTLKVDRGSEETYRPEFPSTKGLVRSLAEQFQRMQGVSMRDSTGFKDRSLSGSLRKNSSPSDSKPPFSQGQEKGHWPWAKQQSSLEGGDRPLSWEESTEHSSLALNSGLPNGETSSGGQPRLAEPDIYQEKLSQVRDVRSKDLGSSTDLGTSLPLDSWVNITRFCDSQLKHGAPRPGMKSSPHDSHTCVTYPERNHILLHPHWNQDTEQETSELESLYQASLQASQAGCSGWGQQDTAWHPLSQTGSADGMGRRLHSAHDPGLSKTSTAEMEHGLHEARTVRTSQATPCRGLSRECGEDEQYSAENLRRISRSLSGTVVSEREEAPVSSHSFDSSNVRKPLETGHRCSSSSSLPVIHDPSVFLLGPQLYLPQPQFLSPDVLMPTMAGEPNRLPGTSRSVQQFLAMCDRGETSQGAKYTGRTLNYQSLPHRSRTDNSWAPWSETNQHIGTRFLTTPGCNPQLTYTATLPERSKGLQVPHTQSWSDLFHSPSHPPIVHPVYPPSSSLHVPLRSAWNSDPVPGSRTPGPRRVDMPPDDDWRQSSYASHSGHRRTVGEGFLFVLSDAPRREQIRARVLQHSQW

Cc1cnc2[nH]cc(CCNC(=O)CCl)c2c1
inactive: USP42 0.34 | USP46 -0.0833 | USP47 -0.00951 | USP48 0.00232 | USP5 -0.115 | USP54 0.181 | USP7 -0.0122 | USP8 -0.428
